In the supplement of paper PMC10849652:
Of roughly 7,900 targets only a part is listed; those with a hit were picked by preference. About 0.6% of all pairs of compound and target were hits.

How the values were obtained:
Assay in all cases: log2 fold change, soluble protein after heating vs DMSO (PISA); higher = thermal stabilisation; K562 cells, 10 uM, 30 min; active = over 0.2 and 3.5 SD of the protein, either way, in both replicates (recomputed)
[1] = compound: CC1=C(C=C(C=C1)NC(=O)C2=CC(=CC=C2)C(C)(C)C#N)NC3=CC4=C(C=C3)N=CN(C4=O)C
In short: (§1)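 K562 cells (2×10^6 cells/mL) were treated with 10 μM compound for 30 min, and aliquots were heated for 3 min over 48°C-58°C. Pooled aliquots were extracted in PBS with 0.5% NP-40 at 4°C, and the supernatant after 21,000xg for 90 min was measured by TMTpro 16plex LC-MS/MS with channel sums equalised. Reported thermal stability, relative to control samples and from duplicates, is a log2 fold change.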

[2] = compound: CC1=C(C=C(C=C1)NC(=O)C2=CC(=CC=C2)N(C)C)NC(=O)C3=CC=C(C=C3)O
In short: as §1

[3] = compound: CC1=CC=C(C=C1)SC2=C3C=C(SC3=CN=C2)C(=O)N
In short: as §1

[4] = compound: CC1=NC(=CC=C1)C2=C(N=C(N2)C(C)(C)C)C3=CC4=NC=CN=C4C=C3
In short: as §1

Nexturastat A = compound: CCCCN(Cc1ccc(C(=O)NO)cc1)C(=O)Nc1ccccc1 [Nexturastat A]
In short: as §1

vemurafenib = compound: CCCS(=O)(=O)Nc1ccc(F)c(C(=O)c2c[nH]c3ncc(-c4ccc(Cl)cc4)cc23)c1F [vemurafenib]
In short: as §1

[5] = compound: CCCS(=O)(=O)Nc1ccc(F)c(C(=O)c2c[nH]c3ncc(Cl)cc23)c1F
In short: as §1

[6] = compound: CCCc1cc(C)[nH]c(=O)c1CNC(=O)c1cc(-c2ccnc(N3CCN(C)CC3)c2)cc2c1cnn2C(C)C
In short: as §1

givinostat = compound: CCN(CC)Cc1ccc2cc(COC(=O)Nc3ccc(C(=O)NO)cc3)ccc2c1 [givinostat]
In short: as §1

barasertib = compound: CCN(CCCOc1ccc2c(Nc3cc(CC(=O)Nc4cccc(F)c4)[nH]n3)ncnc2c1)CCOP(=O)(O)O [barasertib]
In short: as §1

[7] = compound: CC[C@@H]1C(=O)N(C)c2cnc(Nc3ccc(C(=O)NC4CCN(C)CC4)cc3OC)nc2N1C1CCCC1
In short: as §1

volasertib = compound: CC[C@@H]1C(=O)N(C)c2cnc(Nc3ccc(C(=O)N[C@H]4CC[C@H](N5CCN(CC6CC6)CC5)CC4)cc3OC)nc2N1C(C)C [volasertib]
In short: as §1

[8] = compound: CC[C@H](C)N1C=C(C2=C(C=C(C=C21)C3=CN=C(C=C3)N4CCNCC4)C(=O)NCC5=C(C=C(NC5=O)C)C)C
In short: as §1

epoxomicin = compound: CC[C@H](C)[C@@H](C(=O)N[C@@H]([C@@H](C)O)C(=O)N[C@@H](CC(C)C)C(=O)[C@]1(CO1)C)NC(=O)[C@H]([C@@H](C)CC)N(C)C(=O)C [epoxomicin]
In short: as §1

[9] = compound: CCn1c(C(=O)N(C2CC2)C2CC2)cc2c3c(ncn3C)c(Nc3cc(C)n(C)n3)nc21
In short: as §1

[10] = compound: CCn1cc(-c2ccnc3[nH]c(-c4cccc(CN(C)C)c4)cc23)c(-c2ccc(NC(=O)N(C)C)cc2)n1
In short: as §1

[11] = compound: CN(C)CC(=O)Nc1ccc2[nH]c(=O)c3ccccc3c2c1
In short: as §1

rosiglitazone = compound: CN(CCOC1=CC=C(C=C1)C[C@H]2C(=O)NC(=O)S2)C3=CC=CC=N3 (racemic) [rosiglitazone]
In short: as §1

[12] = compound: CN1C2=C(C3=C1C(=O)N(N=C3)CC4=CC(=CC=C4)N)SC(=C2)S(=O)C
In short: as §1

[13] = compound: CN1CCC(CNc2ccc3ncc(-c4cccc(OC(F)(F)F)c4)n3n2)CC1
In short: as §1

Measured: log2 fold change

STARD3NL (UniProt O95772)
active: [13] -0.371
inactive: [1] 0.01 | [2] -0.002 | [3] 0.056 | [4] 0.076 | Nexturastat A -0.12 | vemurafenib 0.02 | [5] 0.048 | [6] -0.021 | givinostat 0.009 | barasertib -0.027 | [7] 0.037 | volasertib -0.022 | [8] -0.036 | epoxomicin -0.085 | [9] 0.007 | [10] -0.014 | [11] -0.068 | rosiglitazone 0.014 | [12] -0.058

SLC7A6 (UniProt Q92536)
Sequence of UniProt Q92536 (Q92536 whole entry, looked up): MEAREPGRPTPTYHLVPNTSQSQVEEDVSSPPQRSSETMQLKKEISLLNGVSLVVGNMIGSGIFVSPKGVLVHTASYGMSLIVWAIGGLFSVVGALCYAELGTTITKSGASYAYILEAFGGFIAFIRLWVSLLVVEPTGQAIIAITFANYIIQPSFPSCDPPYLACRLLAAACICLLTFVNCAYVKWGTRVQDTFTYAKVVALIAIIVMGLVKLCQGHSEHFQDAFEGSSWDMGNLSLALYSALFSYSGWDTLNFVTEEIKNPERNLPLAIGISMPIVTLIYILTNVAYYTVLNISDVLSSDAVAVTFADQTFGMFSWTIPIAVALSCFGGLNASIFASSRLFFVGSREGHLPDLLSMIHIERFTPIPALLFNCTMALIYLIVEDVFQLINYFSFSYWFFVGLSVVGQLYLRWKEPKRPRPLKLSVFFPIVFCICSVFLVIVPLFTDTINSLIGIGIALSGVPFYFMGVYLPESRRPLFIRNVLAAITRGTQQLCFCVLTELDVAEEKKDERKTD
inactive: [1] 0.021 | [2] 0.027 | [3] 0.023 | [4] 0.017 | Nexturastat A 0.05 | vemurafenib 0.03 | [5] -0.046 | [6] -0.005 | givinostat 0.012 | barasertib 0.036 | [7] 0.048 | volasertib 0.042 | [8] -0.099 | epoxomicin 0.211 | [9] 0.014 | [10] -0.018 | [11] 0.04 | rosiglitazone 0.023 | [12] -0.036 | [13] 0.122

STXBP2 isoform 3 (UniProt Q15833)
Sequence of UniProt Q15833 (Q15833 whole entry, looked up): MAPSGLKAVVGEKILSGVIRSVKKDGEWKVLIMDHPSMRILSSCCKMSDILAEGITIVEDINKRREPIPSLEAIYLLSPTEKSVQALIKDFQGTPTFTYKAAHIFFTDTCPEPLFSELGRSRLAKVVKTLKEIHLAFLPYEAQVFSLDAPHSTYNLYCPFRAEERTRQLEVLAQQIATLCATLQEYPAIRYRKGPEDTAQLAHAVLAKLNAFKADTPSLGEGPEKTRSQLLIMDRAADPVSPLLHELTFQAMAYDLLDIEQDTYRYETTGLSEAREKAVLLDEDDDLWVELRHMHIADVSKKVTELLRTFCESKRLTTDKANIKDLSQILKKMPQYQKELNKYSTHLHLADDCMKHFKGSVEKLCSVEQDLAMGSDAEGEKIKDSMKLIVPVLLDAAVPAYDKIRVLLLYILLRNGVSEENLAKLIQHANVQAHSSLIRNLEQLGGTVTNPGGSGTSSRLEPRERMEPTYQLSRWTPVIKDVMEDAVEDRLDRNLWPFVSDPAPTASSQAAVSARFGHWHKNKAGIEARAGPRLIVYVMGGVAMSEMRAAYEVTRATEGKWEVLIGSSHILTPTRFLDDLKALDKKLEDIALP
inactive: [1] 0 | [2] -0.042 | [3] 0.036 | [4] -0.017 | Nexturastat A 0.128 | vemurafenib 0.155 | [5] 0.032 | [6] 0.063 | givinostat 0.125 | barasertib 0.068 | [7] -0.015 | volasertib -0.217 | [8] 0.138 | epoxomicin -0.006 | [9] -0.083 | [10] -0.025 | [11] 0.02 | rosiglitazone 0.096 | [12] 0.116 | [13] -0.072

SNUPN (UniProt O95149)
Sequence of UniProt O95149 (O95149 whole entry, looked up): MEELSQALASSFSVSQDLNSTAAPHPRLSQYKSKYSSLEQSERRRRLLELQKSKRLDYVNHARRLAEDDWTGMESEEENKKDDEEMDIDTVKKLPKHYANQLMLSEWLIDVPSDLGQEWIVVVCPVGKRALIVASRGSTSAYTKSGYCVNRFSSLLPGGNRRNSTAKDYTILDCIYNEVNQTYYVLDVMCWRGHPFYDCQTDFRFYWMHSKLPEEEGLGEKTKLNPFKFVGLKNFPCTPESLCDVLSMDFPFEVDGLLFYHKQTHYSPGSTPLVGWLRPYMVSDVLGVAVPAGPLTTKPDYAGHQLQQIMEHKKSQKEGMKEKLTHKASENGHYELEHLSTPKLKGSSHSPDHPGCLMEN
inactive: [1] -0.078 | [2] 0.052 | [3] 0.013 | [4] 0.026 | Nexturastat A -0.037 | vemurafenib -0.024 | [5] -0.065 | [6] 0.013 | givinostat -0.017 | barasertib 0.024 | [7] -0.133 | [8] 0.014 | epoxomicin -0.013 | [9] 0.019 | [10] -0.076 | [11] 0.003 | rosiglitazone -0.001 | [12] -0.01 | [13] -0.004
active: volasertib -0.296

SMCHD1 (UniProt A6NHR9)
Sequence of UniProt A6NHR9 (A6NHR9 whole entry, looked up): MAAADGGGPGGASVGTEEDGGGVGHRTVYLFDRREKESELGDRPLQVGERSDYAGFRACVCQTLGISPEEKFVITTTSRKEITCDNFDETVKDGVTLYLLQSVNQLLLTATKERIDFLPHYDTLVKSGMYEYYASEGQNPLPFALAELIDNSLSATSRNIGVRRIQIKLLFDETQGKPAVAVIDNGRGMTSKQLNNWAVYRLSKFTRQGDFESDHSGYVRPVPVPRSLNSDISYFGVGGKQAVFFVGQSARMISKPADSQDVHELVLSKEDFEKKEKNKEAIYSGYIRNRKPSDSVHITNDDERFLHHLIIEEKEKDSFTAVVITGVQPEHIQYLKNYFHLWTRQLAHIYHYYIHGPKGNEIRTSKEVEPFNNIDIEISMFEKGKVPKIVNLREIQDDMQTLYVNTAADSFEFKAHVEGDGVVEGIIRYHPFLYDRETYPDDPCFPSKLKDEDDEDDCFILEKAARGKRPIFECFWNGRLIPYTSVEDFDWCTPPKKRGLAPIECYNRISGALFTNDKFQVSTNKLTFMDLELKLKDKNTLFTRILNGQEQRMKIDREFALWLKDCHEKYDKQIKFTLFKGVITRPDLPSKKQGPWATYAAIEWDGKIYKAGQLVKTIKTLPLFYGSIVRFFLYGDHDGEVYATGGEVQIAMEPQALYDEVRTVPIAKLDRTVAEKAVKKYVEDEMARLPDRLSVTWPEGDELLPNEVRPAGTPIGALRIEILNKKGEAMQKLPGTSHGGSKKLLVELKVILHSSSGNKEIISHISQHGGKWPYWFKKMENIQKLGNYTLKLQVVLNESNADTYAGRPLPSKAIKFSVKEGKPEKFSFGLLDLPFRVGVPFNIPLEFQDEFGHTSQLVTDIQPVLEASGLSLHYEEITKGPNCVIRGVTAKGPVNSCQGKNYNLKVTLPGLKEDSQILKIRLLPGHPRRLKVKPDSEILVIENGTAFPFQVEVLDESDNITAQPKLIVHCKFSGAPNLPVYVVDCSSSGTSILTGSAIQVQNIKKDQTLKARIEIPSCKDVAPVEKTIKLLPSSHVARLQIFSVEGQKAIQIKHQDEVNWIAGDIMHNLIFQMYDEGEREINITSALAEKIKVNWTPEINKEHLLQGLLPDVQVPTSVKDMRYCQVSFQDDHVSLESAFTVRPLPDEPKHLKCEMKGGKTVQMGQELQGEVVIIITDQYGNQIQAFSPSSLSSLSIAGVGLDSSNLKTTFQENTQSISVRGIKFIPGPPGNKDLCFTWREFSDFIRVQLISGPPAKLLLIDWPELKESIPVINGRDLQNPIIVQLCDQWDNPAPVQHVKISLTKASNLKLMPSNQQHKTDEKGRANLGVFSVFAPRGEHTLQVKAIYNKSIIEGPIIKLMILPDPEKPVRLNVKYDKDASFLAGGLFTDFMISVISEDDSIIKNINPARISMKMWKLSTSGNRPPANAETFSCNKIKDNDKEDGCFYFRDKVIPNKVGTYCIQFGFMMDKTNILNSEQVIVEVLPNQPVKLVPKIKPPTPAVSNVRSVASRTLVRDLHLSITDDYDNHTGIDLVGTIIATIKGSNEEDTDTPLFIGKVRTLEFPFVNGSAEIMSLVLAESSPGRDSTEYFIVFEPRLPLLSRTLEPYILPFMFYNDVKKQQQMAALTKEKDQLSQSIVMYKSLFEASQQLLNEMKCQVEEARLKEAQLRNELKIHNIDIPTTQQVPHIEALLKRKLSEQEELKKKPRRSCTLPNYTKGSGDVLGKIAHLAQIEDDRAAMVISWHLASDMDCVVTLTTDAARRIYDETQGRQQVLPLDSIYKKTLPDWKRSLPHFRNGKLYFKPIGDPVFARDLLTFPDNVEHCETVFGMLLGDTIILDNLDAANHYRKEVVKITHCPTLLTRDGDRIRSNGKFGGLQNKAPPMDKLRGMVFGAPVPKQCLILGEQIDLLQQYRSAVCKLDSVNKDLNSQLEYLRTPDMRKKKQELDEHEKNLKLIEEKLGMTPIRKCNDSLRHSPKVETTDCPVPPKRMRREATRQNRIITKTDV
inactive: [1] -0.067 | [2] 0 | [3] 0.089 | [4] -0.039 | Nexturastat A 0.126 | vemurafenib 0.057 | [5] 0.141 | [6] 0.155 | givinostat 0.101 | barasertib -0.168 | [7] 0.009 | volasertib -0.326 | [8] 0.098 | epoxomicin -0.189 | [9] -0.015 | [10] -0.085 | [11] 0.032 | rosiglitazone -0.118 | [12] -0.023 | [13] -0.144

TLK2 isoform 2 (UniProt Q86UE8)
Sequence of UniProt Q86UE8 (Q86UE8 whole entry, looked up): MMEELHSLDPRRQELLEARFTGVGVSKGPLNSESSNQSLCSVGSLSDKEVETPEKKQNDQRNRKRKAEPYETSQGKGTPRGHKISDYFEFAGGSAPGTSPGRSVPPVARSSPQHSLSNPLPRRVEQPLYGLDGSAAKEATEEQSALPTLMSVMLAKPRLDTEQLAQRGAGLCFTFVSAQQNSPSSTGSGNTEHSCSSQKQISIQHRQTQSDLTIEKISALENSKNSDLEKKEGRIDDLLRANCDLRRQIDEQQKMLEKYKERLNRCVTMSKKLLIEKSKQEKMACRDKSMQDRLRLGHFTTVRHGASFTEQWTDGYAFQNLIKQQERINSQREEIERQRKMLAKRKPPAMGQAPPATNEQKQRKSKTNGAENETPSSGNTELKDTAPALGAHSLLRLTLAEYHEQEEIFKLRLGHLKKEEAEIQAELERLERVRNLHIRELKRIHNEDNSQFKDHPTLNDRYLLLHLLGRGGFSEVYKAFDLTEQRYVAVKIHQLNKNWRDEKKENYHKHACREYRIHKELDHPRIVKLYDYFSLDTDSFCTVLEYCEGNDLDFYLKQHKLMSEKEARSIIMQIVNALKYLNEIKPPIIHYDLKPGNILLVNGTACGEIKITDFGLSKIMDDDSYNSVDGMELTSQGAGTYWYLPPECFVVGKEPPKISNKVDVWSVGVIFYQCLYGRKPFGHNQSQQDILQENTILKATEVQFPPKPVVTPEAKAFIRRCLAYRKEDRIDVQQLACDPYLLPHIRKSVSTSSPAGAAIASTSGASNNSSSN
inactive: [1] -0.003 | [2] -0.015 | [3] -0.013 | [4] 0.02 | Nexturastat A -0.072 | vemurafenib -0.029 | [5] 0.03 | [6] -0.036 | givinostat 0.099 | barasertib -0.006 | [7] -0.015 | volasertib -0.112 | [8] 0.029 | epoxomicin -0.01 | [9] 0.057 | [10] -0.024 | [11] -0.012 | rosiglitazone 0.014 | [12] -0.039 | [13] -0.054

TGFBRAP1 (UniProt Q8WUH2)
Sequence of UniProt Q8WUH2 (Q8WUH2 whole entry, looked up): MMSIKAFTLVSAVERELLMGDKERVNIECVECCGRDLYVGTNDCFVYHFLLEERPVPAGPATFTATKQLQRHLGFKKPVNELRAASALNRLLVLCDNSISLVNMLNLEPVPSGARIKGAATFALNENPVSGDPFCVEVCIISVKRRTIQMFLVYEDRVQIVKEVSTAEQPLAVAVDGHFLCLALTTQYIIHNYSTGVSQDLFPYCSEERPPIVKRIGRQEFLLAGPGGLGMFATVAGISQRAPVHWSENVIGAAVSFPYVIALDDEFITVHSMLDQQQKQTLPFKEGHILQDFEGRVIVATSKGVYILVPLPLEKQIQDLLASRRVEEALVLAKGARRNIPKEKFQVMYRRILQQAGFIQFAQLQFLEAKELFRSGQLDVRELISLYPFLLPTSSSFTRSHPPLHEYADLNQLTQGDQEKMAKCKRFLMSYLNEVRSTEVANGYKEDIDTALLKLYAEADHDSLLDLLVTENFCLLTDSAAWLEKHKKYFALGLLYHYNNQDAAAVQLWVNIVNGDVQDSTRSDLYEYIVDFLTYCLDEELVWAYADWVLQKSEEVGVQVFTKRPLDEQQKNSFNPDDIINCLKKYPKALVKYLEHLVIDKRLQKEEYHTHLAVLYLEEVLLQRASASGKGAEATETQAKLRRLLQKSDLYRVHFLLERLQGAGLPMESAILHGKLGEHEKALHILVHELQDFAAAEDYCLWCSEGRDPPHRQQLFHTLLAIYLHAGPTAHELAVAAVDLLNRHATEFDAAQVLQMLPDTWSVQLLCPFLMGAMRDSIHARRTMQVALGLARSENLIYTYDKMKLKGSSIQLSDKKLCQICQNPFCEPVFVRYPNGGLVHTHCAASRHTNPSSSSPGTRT
inactive: [1] -0.058 | [2] -0.001 | [3] 0.138 | [4] 0.061 | Nexturastat A 0.107 | vemurafenib -0.055 | [5] -0.003 | [6] 0.038 | givinostat 0.092 | barasertib 0.01 | [7] -0.098 | volasertib -0.253 | [8] 0.128 | epoxomicin 0.048 | [9] -0.038 | [10] -0.059 | [11] 0.11 | rosiglitazone 0.097 | [12] 0.195 | [13] 0.011

TBC1D9B (UniProt Q66K14)
active: Nexturastat A 0.361 | [7] -0.58 | volasertib -0.348 | [13] -0.328
inactive: [1] -0.028 | [2] 0.116 | [3] 0.05 | [4] -0.032 | vemurafenib 0.095 | [5] 0.048 | [6] -0.189 | givinostat 0.002 | barasertib 0.04 | [8] 0.053 | epoxomicin -0.073 | [9] -0.089 | [10] -0.141 | [11] 0.021 | rosiglitazone -0.102 | [12] 0.018
